{"source": "PubChem BioAssay (NCI)", "note": "The panel holds about 83,000 compounds, 20% with a hit somewhere; the sample as a whole holds those more often.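 For each line, cells grew in 96-well plates with the test compound present at a single concentration for 48 hours.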 Values without a mark were called inactive. Calls of active or inactive are those of the source. How the source made its calls: active means growth percent below 10; inactive means the rest."}
{"system": "HL-60(TB) leukemia", "assay": "NCI-60 one-dose screen, 48 h (100 = growth as untreated, 0 = no growth, -100 = all killed)", "conditions": "10 µM unless noted"}
{"smiles": "COc1ccc2[nH]c(O)c(/C=c3/ccc4c(c3)N=C(c3ccc(C(F)(F)F)cc3)N=4)c2c1", "growth": "94.4%"}
{"smiles": "O=C1COCCN1c1ccc(Nc2nc(Cl)nc(N3CCOCC3)n2)cc1", "growth": "90.5%"}
{"smiles": "CCN(CCCOc1ccc2c(Nc3cc(CC(=O)Nc4cccc(F)c4)[nH]n3)ncnc2c1)CCOP(=O)(O)O", "growth": "34.9%"}
{"smiles": "O=C(O)CN1C(=O)C=CC1=O", "growth": "96.9%"}
{"smiles": "Cc1[nH]nc(C(N)=O)c1[N+](=O)[O-]", "growth": "129%"}
{"smiles": "Cc1cc(C)nc(SC2=C(Nc3ccc(C)c(Cl)c3)C(=O)N(Cc3ccccc3)C2=O)n1", "growth": "26.1% [30 µM]"}
{"smiles": "COP(=O)(OC)C(c1ccc(O)cc1)(c1ccc(O)cc1)c1ccc(O)cc1", "growth": "93.4%"}
{"smiles": "CC(C)(C)OC(=O)CN1CCc2c(sc3ncnc(N/N=C/c4ccccc4Br)c23)C1", "growth": "92.1%"}
{"smiles": "O=C(NCCNc1nccc(-c2c(-c3cccc(O)c3)nc3sccn23)n1)Nc1cccc(C(F)(F)F)c1", "growth": "36.4%"}
{"smiles": "CCO/C=C1\\SC(=S)N(c2cccc(O)c2)C1=O", "growth": "100%"}
{"smiles": "O=[N+]([O-])/C(=C/C=C/c1ccccc1)c1ccccc1", "growth": "-2.71% (active)"}
{"smiles": "O=C(Nc1ccc(Nc2ccncc2)cc1)c1ccc([N+](=O)[O-])cc1", "growth": "-75.2% (active)"}
{"smiles": "CCCCCCCCCCCCCCCCCC1=NC(C)(C)CN1C(C)(C)CO", "growth": "-66.9% (active)"}
{"smiles": "COc1cc(NCc2cn(-c3ccc(C(=O)O)cc3)nc2-c2ccc(C(=O)O)cc2)cc(OC)c1OC", "growth": "120%"}
{"smiles": "Cc1cccc(N2CCN(C(=S)c3ccc4c(c3)OCO4)CC2)c1", "growth": "-20% (active)"}
{"smiles": "CSc1nsc(N)n1", "growth": "105%"}
{"smiles": "O=[N+]([O-])c1cccc(/C=N/NC(=S)NC23CC4CC(CC(C4)C2)C3)c1", "growth": "101%"}
{"smiles": "Cc1cc2oc(/C=C/c3ccccc3)cc(=O)c2c(C)c1Cl", "growth": "80.8%"}
{"smiles": "Cc1[nH]nc2ccc3nc(-c4ccc5[nH]ncc5c4)c4c(c3c12)CCCC4", "growth": "-15.5% (active)"}
{"smiles": "Cc1c(Cl)cccc1NCN1C(=O)c2ccccc2C1=O", "growth": "113%"}
{"smiles": "O=[N+]([O-])c1ccc2[nH]c(=S)n(/C=C(/c3ccc(Cl)cc3Cl)S(=O)(=O)Cc3ccc(Cl)cc3Cl)c2c1", "growth": "101%"}
{"smiles": "CCN(CC)CCNc1ccc(C)c2sc3cc(C)ccc3c(=O)c12", "growth": "64.1%"}
{"smiles": "CCN(CC)Cc1cc(Nc2ccnc3cc(Cl)ccc23)ccc1OC", "growth": "86%"}
{"smiles": "CCCCCCCCCCCCCCCCCN", "growth": "95.9%"}
{"smiles": "Nc1nc(N)c2cc(CNc3ccc(Cl)c(Cl)c3)ccc2n1", "growth": "1.98% (active)"}
{"smiles": "Cn1cc(/C=C2/C(=O)Nc3ccccc32)c2ccccc21", "growth": "85.8%"}
{"smiles": "CC(=O)c1ccc(NS(=O)(=O)c2ccc([N+](=O)[O-])cc2)cc1", "growth": "90.3%"}
{"smiles": "COc1ccc(C/C(=C(\\C)c2ccc(OCCN3CCCC3)cc2)c2ccc(OCCN3CCCC3)cc2)cc1", "growth": "-58.1% (active)"}
{"smiles": "Cc1ccc(C(=O)CC(=O)C(F)(F)C(F)(F)C(F)(F)F)s1", "growth": "101%"}
{"smiles": "COc1cccc(C(=O)OCCn2nc3c4c(cccc42)C(=O)c2ccccc2-3)c1O", "growth": "0.071% (active)"}
{"smiles": "C=C(C)[C@@H]1CC[C@]2(C(=O)OCCOCCOCC[P+](c3ccccc3)(c3ccccc3)c3ccccc3)CC[C@]3(C)[C@H](CC[C@@H]4[C@@]5(C)CC[C@H](OC(C)=O)C(C)(C)[C@@H]5CC[C@]43C)[C@@H]12", "growth": "-62.3% (active)"}
{"smiles": "C=C(C)[C@@H]1C[C@H](O)Cc2cc(F)ccc2N1", "growth": "-20.3% (active)"}
{"smiles": "CCN(C(=O)N1CCN(c2cc3c(cc2F)c(=O)c(C(=O)O)cn3C2CC2)CC1)c1nc(-c2ccc(C)cc2)cs1", "growth": "7.49% (active)"}
{"smiles": "O=C(NCc1ccc(F)cc1)C1CN(c2ccc(Cl)cc2)N(c2ccc(Cl)cc2)C1=O", "note": "(centres undefined)", "growth": "43.6%"}
{"smiles": "N#Cc1c(N2CCOCC2)nc(=S)[nH]c1-c1ccccc1", "growth": "70.2%"}
{"smiles": "O=c1cc(CNc2cc(F)cc(F)c2)c2ccc(I)cc2[nH]1", "growth": "-32.6% (active)"}
{"smiles": "Cc1cc(C(=O)c2ccccc2)cc(C)c1O", "growth": "31.3%"}
{"smiles": "Cc1ccc2cc3c(NC(=O)c4cccnc4)nn(C)c3nc2c1", "growth": "87.8%"}
{"smiles": "CC(Oc1ccc(Cl)cc1)c1ccccc1", "note": "(centres undefined)", "growth": "93.6%"}
